# A selection: hits, their analogues and other compounds. The true share with any hit is near 2.5%.
# Cruzain inh Det = blocks cruzain activity in presence of Triton detergent; P25779; purified cruzain, Z-FR-AMC fluorescence, 0.01% Triton; Potency, µM, for inactives: max response, negative = inhibition, most hits filed as inhibitors; 200,000 compounds, 0.43% hits;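 further: plate controls were neutral wells for no effect and buffer without enzyme for full effect; nearly all actives have a fitted effect of over 40% in size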
# Target sequence (P25779 123-467 limits assumed): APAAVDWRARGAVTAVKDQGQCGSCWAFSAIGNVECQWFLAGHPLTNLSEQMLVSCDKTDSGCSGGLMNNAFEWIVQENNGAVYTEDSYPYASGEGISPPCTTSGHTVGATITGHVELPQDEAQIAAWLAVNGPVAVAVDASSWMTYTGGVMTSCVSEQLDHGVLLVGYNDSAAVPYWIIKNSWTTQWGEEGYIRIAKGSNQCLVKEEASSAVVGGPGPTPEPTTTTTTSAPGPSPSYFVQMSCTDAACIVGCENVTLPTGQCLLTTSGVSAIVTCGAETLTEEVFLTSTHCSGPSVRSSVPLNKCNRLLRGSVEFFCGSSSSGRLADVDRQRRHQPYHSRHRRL
#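 Cysteine protease activity tested under reducing, mildly acidic conditions (100 mM sodium acetate pH 5.5, 5 mM DTT) plus 0.01% Triton X-100. Cruzain 1.5 nM; substrate Z-FR-AMC 2 uM; 15 min compound preincubation at room temperature.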
# Cruzain inh noDet = inhibitors of Trypanosoma cruzi cruzain without detergent | P25779 | 200,000 compounds, 2.3% hits | purified cruzain, Z-FR-AMC fluorescence, no detergent | Potency, µM, without a hit: max response, negative = inhibition, most hits filed as inhibitors;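 further: plate controls were enzyme without inhibitor for no effect and buffer without enzyme for full effect; nearly all actives have a fitted effect of over 40% in size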
#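 Purified cruzain at 1.5 nM, pre-incubated 15 min with compound at room temperature in 100 mM sodium acetate pH 5.5, 5 mM DTT, 0.00005% Triton X-100. Reaction started with 2 uM Z-FR-AMC; AMC fluorescence increase over 60 s gives rate.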
# The depositor's hits bear a star; ? = inconclusive. The call rests on the fitted dose curve; in most records, active means well fitted curve in the direction sought with a large enough effect; inconclusive means small, poorly fitted or top-dose-only effect, or another doubt; inactive means no such curve, though single readings can be large; an effect the other way counts as inactive or inconclusive. Potency means the concentration at half of the fitted maximal effect.
SMILES,Cruzain inh Det,Cruzain inh noDet
Cc1ccc(C(=O)Nc2nc(-c3cc(Cl)sc3Cl)cs2)cc1,5%,?
COC(=O)c1nnc(N[C@@H](Cc2c[nH]c3ccccc23)C(=O)OC)nc1C(=O)OC,4%,-12%
CN(C)c1ccc(/C=N\NC(=S)SCN2C(=O)C3CCC(C)(C2=O)C3(C)C)cc1 (centres undefined),2%,32µM*
COC(=O)c1ccc(-n2c(C)cc(-c3csc(NC(=O)c4ccc(S(=O)(=O)N(C)C)cc4)n3)c2C)cc1,-2%,4µM*
O=C(COC(=O)CNC(=O)c1cccc([N+](=O)[O-])c1)Nc1ccccc1OC(F)F,16µM*,20µM*
Cc1ccc(/C=C(\C#N)C(=O)Nc2cccc(Br)c2)o1,-1%,13µM*
CCOc1c(Cl)cc(C(=O)N(Cc2ccc(N(C)C)cc2)Cc2ccco2)cc1Cl,-7%,?
COc1ccc(-c2cc(C(=O)N/N=C/c3sccc3C)c3ccccc3n2)c(OC)c1,-11%,?
Cc1ccc(N2CC(NC(=O)c3ccc(S(=O)(=O)N4CCOCC4)cc3)CC2=O)cc1C (centres undefined),-5%,?
Cc1ccc(CC(=O)N/N=C/c2ccc(OC(=O)c3ccc([N+](=O)[O-])cc3)cc2)cc1,-2%,?
CCc1ccc(NC(=O)Cn2nnc(-c3ccccc3N)n2)cc1,-7%,-7%
COc1ccc(CCNC(=O)c2ccc(Cn3c(=O)c4ccccc4n(Cc4cccc(Cl)c4)c3=O)cc2)cc1OC,-2%,-22%
COc1ccc(Cn2ccc3nc(C)c(C(=O)Nc4cc(C)cc(C)c4)cc3c2=O)cc1,-7%,?
CCOc1cccc(C(=O)Nc2ccc(N3CCN(S(C)(=O)=O)CC3)cc2)c1,5%,2%
Cc1sc(NC(=O)CN(C)C2CCCCC2)nc1-c1ccc2c(c1)CCN2S(=O)(=O)c1ccccc1,-5%,32µM*
Cc1ccc(C2C(/C=C3/SC(=S)NC3=O)=C(c3cccs3)Oc3ccccc32)cc1 (centres undefined),-2%,7.9µM*
O=C(Nc1ccccc1)c1cn(-c2ccccc2)nc1-c1ccccc1,-5%,29%
CNC1C(O)C2OC3OC(C)CC(=O)[C@@]3(O)O[C@H]2[C@H](NC)C1O (some centres undefined),3%,-2%
COc1ccc2c(c1)C(=O)[C@@H](OC(=O)N[C@H]1CCCc3ccccc31)[C@H](c1ccc(OC)c(Br)c1)O2,-1%,-4%
Cc1ccc(OCCSc2nnc(NC(=O)c3ccco3)s2)cc1,4%,25µM*
CCCn1c(=O)c2sccc2n2c(CCCC(=O)NCCc3ccc(Cl)cc3)nnc12,0%,6%
Cc1ccccc1NC(=O)Cn1nnc(C(=O)NCCc2ccccc2)c1N,-5%,-12%
O=C(Nc1cccnc1Cl)c1cc(-c2ccco2)on1,5%,3%
O=C(Oc1ccc(N(Cc2cccs2)C2=NS(=O)(=O)c3ccccc32)cc1)c1ccco1,-9%,-29%
CCOC(=O)c1c(NC(=O)C2CCCN(S(=O)(=O)c3ccc(C)cc3)C2)sc2c1CCCC2 (centres undefined),0%,16µM*
SMILES,Cruzain inh Det,Cruzain inh noDet
CCN1CCN(Cc2c(O)ccc3cc(-c4ccc(OC)cc4)c(=O)oc23)CC1,-4%,-17%
Cc1cccc(OCC(=O)Nc2cccc(-c3nnc(-c4ccccc4)o3)c2)c1C,0%,25µM*
Cc1ccc(C(=O)c2sc3c(c2N)c(=O)[nH]c(=O)n3CCc2ccccc2)cc1,-15%,13µM*
CSc1nc(C)cc(Nc2cccc(C(=O)O)c2)n1,-5%,-7%
Cc1ccc(NC(=O)NCc2cccn2Cc2ccccc2)c(C)c1,0%,-7%
Cc1cccc(NC(=S)N(Cc2cccs2)Cc2cc3cc(C)ccc3[nH]c2=O)c1,-6%,?
CC/C=C\C/C=C\C/C=C\C/C=C\C/C=C\C/C=C\CCC(=O)NCCO,0%,-9%
CCCn1c(=N)c(C(=O)NCc2cccnc2)cc2c(=O)n3cc(C)ccc3nc21,2%,23%
CCc1ccc(NCCC(=O)c2ccc(Br)cc2)cc1,-5%,1%
COc1ccc(CN(Cc2ccco2)c2cnc(S(C)(=O)=O)nc2C(=O)Nc2ccc(C)c(Cl)c2)cc1,-2%,7.9µM*
CN(C)S(=O)(=O)c1ccc(C(=O)Nc2nnc(SCc3cccc(F)c3)s2)cc1,-1%,4µM*
CCCC(=O)Nc1ccc(Nc2ccccc2)cc1,-4%,13%
O=C(Nc1ccc2c(c1)OCO2)[C@@H]1[C@@H]2C(=O)N(C3CCCCC3)C(=O)[C@@H]2C2c3ccccc3C=CN21 (some centres undefined),-6%,20µM*

# Assay outcomes: PubChem BioAssay, National Center for Advancing Translational Sciences (NCATS)
